Hits are enriched below; roughly 9.9% of the tested compounds scored in any of these assays.
Tau fibril FP = blocks human tau fibril formation measured by polarization. P10636. K18 P301L tau heparin fibrillization, Alexa594 FP, 6 h. Potency, µM (series often up to 57.7 µM), inactives show at the highest dose activity, negative = inhibition, hits mostly inhibitors. 280,000 compounds, 0.39% hits; active = well fitted curve in the direction sought with a large enough effect; inconclusive = small, poorly fitted or top-dose-only effect, or another doubt; inactive = no such curve, though single readings can be large; an effect the other way counts as inactive or inconclusive; note: nearly all actives have a fitted effect of over 55% in size
Target sequence (P10636 561-689 P618L limits assumed): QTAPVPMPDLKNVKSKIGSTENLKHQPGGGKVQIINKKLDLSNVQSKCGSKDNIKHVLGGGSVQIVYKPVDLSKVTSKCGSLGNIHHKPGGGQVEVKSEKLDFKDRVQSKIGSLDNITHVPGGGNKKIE
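Human tau K18 […] P301L fragment, 15 uM unlabeled plus 0.24 uM Alexa 594-labeled tau (final), with compound and 20 uM heparin in 100 mM sodium acetate pH 7; 6 hr at 37 C, then Alexa 594 FP read.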
Tau fibril ThT = blocks human tau fibril formation measured by thioflavin T | 270,000 compounds, 2.1% hits | Potency, µM (top dose mostly 57.4 µM), without a hit: at the highest dose activity, negative = inhibition, usual class: inhibitors | recombinant tau K18 P301L, heparin-induced fibrillization, ThT fluorescence | P10636; active = well fitted curve in the direction sought with a large enough effect; inconclusive = small, poorly fitted or top-dose-only effect, or another doubt; inactive = no such curve, though single readings can be large; an effect the other way counts as inactive or inconclusive; note: nearly all actives have a fitted effect of over 55% in size
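Using a mix of unlabeled (15 uM) and Alexa 594-labeled (0.24 uM) tau K18 P301L, heparin-triggered fibrillization over 6 hr at 37 C was scored by ThT fluorescence.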
HPGD inh = blocks human HPGD enzyme activity | P15428 | purified HPGD, NADH fluorescence kinetic, PGE2 substrate | Potency, µM, inactives show at the top dose activity change, negative = inhibition, most hits filed as inhibitors | 150,000 compounds, 4.3% hits
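20 nM HPGD preincubated 15 min at room temperature with compound in 50 mM Tris-HCl pH 8, 0.01% Tween 20. Started with 1 mM NAD+ and 30 uM prostaglandin E2; NADH fluorescence (360/450 nm) read 5 times over 30-s intervals, last minus first.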
ALDH1A1 inh = inhibitors of human aldehyde dehydrogenase 1A1 | P00352 | Purified ALDH1A1, NADH fluorescence, propionaldehyde substrate | Potency, µM (highest dose often 75.3 µM), inactives show at the top dose activity, negative = inhibition, most hits filed as inhibitors | 220,000 compounds, 7.3% hits | AID 1030;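 note: plate controls were no enzyme wells and a reference inhibitor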
JMJD2E inh = blocks human JMJD2E demethylase activity; B2RXH2; JMJD2E catalytic domain, FDH-coupled NADH fluorescence (FDH is formaldehyde dehydrogenase); Potency, µM (series often up to 57.1 µM), without a hit: top-dose activity change, negative = inhibition, usual class: inhibitors; 230,000 compounds, 1.6% hits;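 note: 0% = wells with enzyme and -100% = buffer wells without enzyme; nearly all actives have a fitted effect of over 50% in size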
Target sequence (B2RXH2 1-337 limits assumed): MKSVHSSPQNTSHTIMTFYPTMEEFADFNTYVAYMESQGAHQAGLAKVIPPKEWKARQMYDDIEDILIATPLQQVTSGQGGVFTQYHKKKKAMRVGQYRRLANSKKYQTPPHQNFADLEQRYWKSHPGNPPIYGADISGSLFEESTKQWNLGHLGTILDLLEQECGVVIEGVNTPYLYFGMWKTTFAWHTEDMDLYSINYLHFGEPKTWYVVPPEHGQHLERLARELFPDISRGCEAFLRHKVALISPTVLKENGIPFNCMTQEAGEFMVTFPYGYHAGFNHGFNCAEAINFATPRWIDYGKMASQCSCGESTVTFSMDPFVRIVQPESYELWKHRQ
Tau fluor cs = counter-screen for tau fibril formation inhibitors. tau K18 P301L Alexa594 fluorescence, heparin fibrillization. Potency, µM (series often up to 57.7 µM), for inactives: at the highest dose activity change, negative = decrease. 280,000 compounds, 0.93% hits; active = well fitted curve in the direction sought with a large enough effect; inconclusive = small, poorly fitted or top-dose-only effect, or another doubt; inactive = no such curve, though single readings can be large; an effect the other way counts as inactive or inconclusive; note: nearly all actives have a fitted effect of over 55% in size
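Human tau K18 P301L (15 uM unlabeled, 0.24 uM Alexa 594-labeled) in 100 mM sodium acetate pH 7 with 20 uM heparin, 6 hr at 37 C. ThT 30 uM added, 1 hr ambient; Alexa 594 FP and total fluorescence read at 555/632 nm.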
* marks the source's active call; other numbers are inactive results; u = inconclusive; x = no result shown; [ ] = another dose, or the depositor's remark. Unless noted, calls come from the whole dose curve; as a rule, active = well fitted inhibition curve with a large enough effect (not every such curve was filed as active); inconclusive = small, poorly fitted or top-dose-only effect, or another doubt; inactive = no such curve, though single readings can be large or run the other way. Unless noted, % is set by controls: 0 for no effect and ±100 for the full control effect; potency is the fitted concentration of half-maximal effect.

SMILES	Tau fibril FP	Tau fibril ThT	HPGD inh	ALDH1A1 inh	JMJD2E inh	Tau fluor cs
Cc1cccc(NC(=O)CN2C(=O)N/C(=C/c3cc(C)n(-c4ccncc4)c3C)C2=O)c1	-4%	-1%	-11%	2%	-20%	0%
Cn1cccc1/C=C1/SC(=S)N(CC(=O)O)C1=O	-3%	16µM*	x	28µM*	22µM*	-12%
COc1ccc(CNC(=O)CCS(=O)(=O)c2cc(Br)cc3c2N(C(C)=O)C(C)C3)cc1 (stereo not given)	-7%	-10%	x	x	x	-11%
COc1ccccc1CNC(=O)CN1N=C(c2ccccc2)CCC1=O	1%	11%	x	x	x	8%
Cc1c(/C(O)=C2\C(=O)C(=O)N(CCCN(C)C)C2c2ccccc2)cnn1-c1ccccc1 (stereo not given)	-1%	-8%	20µM*	u	-8%	4%
Nc1ccc(S(=O)(=O)NCCS(=O)(=O)O)cc1	x	x	4%	-6%[13.5 µM]	x	x
Cc1cccc(NC(=O)Cn2nnc3ccccc32)c1	-5%	5%	x	1%	-1%	-2%
Cc1nc(N2CCCC2)c2c(C(=O)Nc3ccc(C)c(Cl)c3)c(C)oc2n1	-4%	-1%	x	x	x	-9%
CCCC1=Nc2cc(C(=O)NC3CCCCC3)ccc2Sc2ccc(C)cc21	-6%	-7%	x	x	x	-4%
C/C(=N\NC(=O)c1ccc(N(C)C)cc1)c1ccc(C)c(C)c1	5%	u	x	14µM*	26%	-11%
Cc1cccc(Cn2c(O)c(N=NC(=S)Nc3ccccc3F)c3ccccc32)c1	4%	-18%	x	u	0%	u
CN1CCN(S(=O)(=O)c2ccc(NC(=S)NC(=O)c3ccc(Cl)cc3)cc2)CC1	-2%	-16%	x	-10%	8%	-25%
CCCC(c1nnnn1C(C)(C)CC)N(Cc1ccco1)Cc1cc2ccc(OC)cc2[nH]c1=O (stereo not given)	-8%	u	-21%	32µM*	u	u
COc1ccc(N=C2NC(=O)C(CC(=O)NCCc3ccc(OC)c(OC)c3)S2)cc1 (stereo not given)	9%	-8%	x	11µM*	-5%	2%
CN(C)c1nc(OCCOC(=O)COc2ccc(Cl)cc2Cl)nc(N(C)C)n1	-10%	u	-5%	10%	-7%	-11%
CCOC(=O)Cc1csc(SCC(=O)NC2CCCCC2)n1	1%	0%	u	1%	-5%	3%
CCN(CC)S(=O)(=O)c1ccc(Cl)c(NC(=O)CCCCl)c1	-9%	-6%	x	x	u	-15%
CC(C)c1nn2c(=O)cc(COC(=O)c3ccco3)nc2s1	-4%	-4%	x	x	x	-7%
C/C(=N\S(=O)(=O)c1ccc(C)cc1)NC(=S)Nc1ccccc1	-10%	-3%	x	u	10%	-4%
O=C(c1ccccc1Cl)N1CCCCC1CCN1CCCCC1 (stereo not given)	-4%	-10%	x	x	x	-6%
O=C(NCc1ccco1)c1cc(-c2cccs2)on1	-3%	-7%	u	22µM*	u	-9%
N#Cc1c(NCc2ccccc2)ccnc1NCc1cccnc1	-6%	-17%	13µM*	4%	1%	-16%
O=C(O)COc1ccc(/C=N/n2cnc3scc(-c4cccs4)c3c2=O)cc1	6%	-14%	-23%	7.1µM*	-3%	-2%
CCOc1ccc(C2=CS/C(=C(\C#N)c3nnc4n3CCCCC4)N2CC)cc1	7%	-12%	u	u	6%	-4%
CCOC(=O)c1sc(NC(=O)C2CCCO2)c(C(=O)OCC)c1C (stereo not given)	4%	8%	u	8.9µM*	u	9%
SMILES	Tau fibril FP	Tau fibril ThT	HPGD inh	ALDH1A1 inh	JMJD2E inh	Tau fluor cs
Cc1cc(/C=N/NC(N)=S)c(C)n1-c1ccc(Cl)c(Cl)c1	0%	u	u	16µM*	-26%	-21%
O=C(c1ccc2nc(N3CCOCC3)sc2c1)N1CCCC1	-1%	-10%	14µM*	5%	6%	-1%
C=CCn1c(SCc2ccc(F)cc2)nc2c1c(=O)[nH]c(=O)n2C	-3%	-15%	-6%	u	-4%	-11%
COCCNC(=O)C1=C(N)C(C(=O)Nc2ccc(C)c(S(=O)(=O)N3CCCCC3)c2)SC1=Nc1ccc(C)cc1C (stereo not given)	-2%	-4%	u	0.79µM*	-1%	u
COc1ccc(NC(=O)CC2C(=O)N(C)C(=S)N2CCc2ccccc2)cc1 (stereo not given)	-5%	8%	-6%	0.89µM*	-13%	-29%
CCCCCNC(=O)c1ccccc1SC	-2%	-7%	14µM*	8%	2%	-8%
COc1cc2c(cc1O)CCC1C2CC[C@]2(C)[C@@H](O)CC[C@@H]12 (stereo not given in full)	3%	u	-10%	-2%	-4%	-28%
CC(C)(C)Nc1ncnc2c1cnn2-c1ccccc1	-8%	-6%	25µM*	-2%	-11%	-10%
C[C@]12CC[C@@H]3c4ccc(O)cc4CC[C@H]3[C@@H]1CC[C@H]2O	-1%	-7%	-1%	-2%	x	-7%
O=C(Cn1c(=O)n(-c2ccc(Cl)cc2)c(=O)c2c3c(sc21)CCCCC3)Nc1cccc(Cl)c1	u	12%	x	x	x	-2%
COc1ccc(-n2c(SCC(=O)N3CCCCC3C)nnc2-c2cccnc2)cc1 (stereo not given)	5%	-12%	20µM*	10µM*	u	-15%
Cc1cc(-c2ccccc2)n[nH]1	13%	3%	x	-6%	0%	3%
Cc1nc(CNC(=O)c2cc(COc3ccc(F)cc3Cl)on2)cs1	0%	-13%	x	1%	8%	-11%
Fc1ccc(N2CCN(Cc3cn[nH]c3-c3ccccc3)CC2)cc1	4%	-16%	x	14µM*	-3%	-21%
CC(C)=CCC/C(C)=C/CO/N=C1/C[C@@H](O)[C@@H](O)[C@@H]2[C@H]3C(=O)N(c4ccc(F)cc4F)C(=O)[C@@H]3CC[C@@H]12	6%[11.6 µM]	-7%[11.5 µM]	x	-4%[13.5 µM]	x	-15%[11.6 µM]
C=CCSC1=C(C#N)C(c2ccc(OCC)cc2)CC(=O)N1 (stereo not given)	5%	-11%	-8%	u	-8%	-5%
CCCOc1cccc(C2/C(=C(/O)c3ccc(OC)cc3)C(=O)C(=O)N2CCN(C)C)c1 (stereo not given)	-3%	-3%	-8%	16µM*	-11%	-3%
O=C(OCn1ncc(Cl)c(Cl)c1=O)c1ccc(C(F)(F)F)cc1	-13%	32µM*	-8%	3.5µM*	13%	-12%
CN(C)S(=O)(=O)c1cccc(NC(=O)c2ccc(Sc3nncn3C)c([N+](=O)[O-])c2)c1	14%	u	x	0.56µM*	-7%	u
CCOC(=O)c1sc2nc3c(SCCC(=O)O)cc(C(=O)c4cc(OC)ccc4O)cn3c(=O)c2c1C	-4%	25µM*	x	-15%	u	-24%
COc1ccc(-c2csc(Nc3cccnc3)n2)cc1OC	14%	u	-8%	9%	3%	u
CCCn1cc(SCC(=O)NCc2ccco2)c2ccccc21	-6%	-18%	18µM*	u	-2%	-12%
COc1ccc(NC(=O)Cn2c(=O)n(Cc3ccccc3)c(=O)c3oc4ccccc4c32)cc1Cl	28µM*	u	x	x	x	-28%
CCOC(=O)C(C)Sc1nc2c(c(=O)[nH]c(=O)n2C)n1Cc1ccc(Cl)cc1 (stereo not given)	0%	-14%	u	18µM*	-3%	-3%
Cc1ccc(CNC(=O)C2CCN(C(=O)c3ccc(-n4ccc5ccccc54)s3)CC2)cc1	-8%	-1%	x	x	x	-3%

Compound activity from PubChem.
